# Epigenetic reg: derepresses silenced GFP reporter in murine cells; hit rate 0.2% among 280,000; AID 1865; Potency, µM (highest dose often 53.9 µM), for the others: top-dose GFP activation, usual class: activators; murine LDR cells, GFP reporter derepression, 30 h; also: % of control where 0% means no effect; nearly all actives have a fitted effect of over 60% in size
#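 GFP-positive cell count by laser-scanning cytometry (objects 20–120 um) after 30 h, 37 C compound exposure of murine LDR cells; reporter is CMV-GFP integrated at a silenced locus, inducible by HDAC or DNMT inhibitors.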
# HTT aggregate: mutant huntingtin aggregation inhibition; PC12 HttQ103-GFP aggregates, Acumen cytometry, 40 h; Potency, µM (doses to about 46.1 µM), for the others: top-dose activity change, negative = inhibition, hits mostly inhibitors; hit rate 1.1% among 220,000; also: % is scaled to controls: 0 for no effect and ±100 for the full control effect; nearly all actives have a fitted effect of over 60% in size
#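 Multiplexed with ATP-based cell death, this channel scores GFP aggregates in PC12 cells expressing inducible HTTex1-Q103-GFP. Induction used 100 nM tebufenozide; compounds were tested in concentration series.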
# PINK1 modulator: modulators of PINK1 expression. PINK1 immunofluorescence, high-content cytometry, 24 h. Potency, µM (highest dose often 76.6 µM), without a hit: top-dose activation (PINK1 increase), hits mostly activators. hit rate 0.2% among 410,000; active = well fitted activation curve with a large enough effect; inconclusive = small, poorly fitted or top-dose-only effect; cell line not stated here; also: % of control where 0% means no effect; nearly all actives have a fitted effect of over 65% in size
#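 Fluorescence from anti-PINK1 antibody, together with nuclear and cell stains, was scanned on a laser-scanning cytometer. Before staining, stable-line cells were incubated 24 hours with compounds at 5 concentrations; primary antibody 12 h at 10 degrees C.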
# Apoferritin bind: candidate novel general anesthetic via apoferritin binding; P02791; apoferritin/1-aminoanthracene competitive binding, fluorescence; Potency, µM (titrated, usually from 77.5 µM), for the others: at the highest dose activity change, negative = displacement, actives largely listed as inhibitors; hit rate 0.074% among 350,000; AID 485281; also: % is scaled to controls: 0 for no effect and ±100 for the full control effect; nearly all actives have a fitted effect of over 20% in size
# Target sequence (P02791 2-175 limits assumed): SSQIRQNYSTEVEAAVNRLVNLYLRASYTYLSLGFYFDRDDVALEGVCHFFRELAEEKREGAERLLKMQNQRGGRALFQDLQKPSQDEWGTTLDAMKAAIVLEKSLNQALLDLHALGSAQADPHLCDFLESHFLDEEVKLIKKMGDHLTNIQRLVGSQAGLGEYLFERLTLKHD
#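 Apoferritin-based anesthetic binding model; compound displacement of fluorescent 1-AMA measured as endpoint fluorescence after 10 minutes at room temperature, scaled to free-ligand and complex controls.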
# HTT ATP protect: cytoprotection in Huntington HTT-Q103 PC12 cell model | hit rate 0.14% among 230,000 | Potency, µM (series often up to 56.4 µM), for inactives: cytoprotection (ATP increase), hits mostly activators | PC12 HTT-Q103 induced, cytoprotection, ATP luminescence, 40 h; also: % of control where 0% means no effect; nearly all actives have a fitted effect of over 45% in size
#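 PC12 cells stably carrying ecdysone-inducible Htt exon 1 (Q103)–GFP were induced with 100 nM tebufenozide (final) alongside library compounds in a dose series. Cytoprotection was scored as retained ATP by ATPlite luminescence.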
# TSG101-PTAP inh: blocks PTAP/TSG101 interaction to inhibit HIV-1 budding; Q99816; Fluorescence polarization, FITC-PTAP peptide / Tsg101 binding; Potency, µM (titrated, usually from 115 µM), without a hit: at the highest dose activity change, negative = inhibition, actives largely listed as inhibitors; 340,000 tested, under 10 active; AID 493005; active = well fitted inhibition curve with a large enough effect in the main read-out, with a control signal flat, not every such curve was filed as active; inconclusive = small, poorly fitted or top-dose-only effect, or effect the other way, or a change in a side signal; inactive = no such curve, though single readings can be large or run the other way; also: % of control where 0% means no effect
# Target sequence (Q99816 whole entry, looked up): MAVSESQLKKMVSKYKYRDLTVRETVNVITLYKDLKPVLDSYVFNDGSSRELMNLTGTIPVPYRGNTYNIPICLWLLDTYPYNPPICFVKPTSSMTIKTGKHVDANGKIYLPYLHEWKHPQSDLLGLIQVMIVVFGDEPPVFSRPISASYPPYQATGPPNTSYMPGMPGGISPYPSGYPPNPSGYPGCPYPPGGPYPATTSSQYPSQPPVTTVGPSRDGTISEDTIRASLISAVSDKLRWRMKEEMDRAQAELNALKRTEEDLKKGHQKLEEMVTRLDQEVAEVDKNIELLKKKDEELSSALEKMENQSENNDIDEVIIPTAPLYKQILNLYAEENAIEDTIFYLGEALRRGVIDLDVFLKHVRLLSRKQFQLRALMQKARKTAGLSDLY
#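 Steps: Tsg101 binding domain dispensed (10 uM final), compounds pinned in DMSO, FITC-labeled PTAP-motif peptide added (50 nM final); after 20 min binding at room temperature, polarization measured.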
# An asterisk follows results filed as active; ? = inconclusive; · = not tested or not shown; ! = a repeat was not active; [ ] = another dose, or the depositor's remark. The full list was thinned out, with hits kept by preference. Unless noted, calls follow the shape of the dose curve; as a rule, active = well fitted curve in the direction sought with a large enough effect; inconclusive = small, poorly fitted or top-dose-only effect, or another doubt; inactive = no such curve, though single readings can be large; an effect the other way counts as inactive or inconclusive. Potency is read from the fitted curve at half-maximal effect.
SMILES,Epigenetic reg,HTT aggregate,PINK1 modulator,Apoferritin bind,HTT ATP protect,TSG101-PTAP inh
CC(OC(=O)c1cc2sccc2n1C)C(=O)NCC1CCCO1 (centres undefined),-5%,1%,10µM*,-8%,-17%[10 µM],-3%
CCOC(=O)N1CCN(S(=O)(=O)c2ccc(C(=O)Nc3nnc(C)o3)cc2)CC1,3%,?,1%,3%,3.5µM*,2%
CCc1ccc(C(=O)c2cn(CC(=O)Nc3cc(F)ccc3F)c3nc(C)ccc3c2=O)cc1,20µM*,·,3%,?,·,·
COc1cccc(COc2cc3ccccc3nc2C)c1,0%,1.8µM*,-1%,-21%,-29%,-5%
CC1(C)CC2(CCCN(CC(O)(c3ccccc3)c3ccccc3)C2)CCO1 (centres undefined),0%,21%[9.22 µM],?,-12%,37%[10 µM],-7%
COc1cc2nc(N(C)C)c(CNCc3nonc3C)cc2c(OC)c1OC,·,·,0%,·,·,·
COc1ccc(-c2cc(C(=O)N/N=C/c3ccc(O)cc3)[nH]n2)cc1,0%,·,·,·,·,·
O=C(Nc1ccc(Cl)cc1)Nc1nnc(CSCc2ccccc2Cl)s1,0%,?,40µM*,-7%,18%[10 µM],-1%
CCN(CC)CCN(C(=O)c1ccc2c(c1)CCCC2)c1nc2c(C)cccc2s1,·,·,45µM*,-1%,·,2%
COc1cc(=O)n2c(c1C(=O)N(C)Cc1cscn1)CCN(Cc1ccc3c(c1)OCCO3)CC2,·,·,1%,·,·,·
Cc1ccc(NC(=S)NNC(=O)c2cccc([N+](=O)[O-])c2)cc1Cl,1%,-18%[9.22 µM],35µM*,-16%,13%[10 µM],1%
O=S(Cc1ccc(Br)cc1)Cc1nnc(SCc2c(Cl)cccc2Cl)n1-c1ccccc1 (centres undefined),0%,22µM*,13%,49%,?,-3%
Cc1ccc(-n2nc3c(n2)/C(=N/O)CC/C3=N\O)cc1,-1%,2%,2%,4%,-31%[10 µM],-1%
O=[N+]([O-])c1ccccc1-c1ccc(C(=S)N2CCCC2)o1,0%,-22%,2%,56µM*,-20%[10 µM],0%
COc1cccc(Nc2ncc3nc(-c4ccc(F)cc4)c(=O)n(C[C@H]4CCCO4)c3n2)c1,·,·,0%,·,2%,·
CCCCCCOC(=O)C[N+](C)(C)CCOC1CC2CCC1(C)C2(C)C (centres undefined),0%,6.3µM*,-4%[38.3 µM],-13%,-67%[10 µM],-3%
Cc1nn(-c2ccccc2)c(N2CCCC2)c1/C=N/NC(=O)c1cc(-c2ccccc2)nc2ccccc12,0%,-1%,2%,-4%,10%[1.9 µM],-2%
Cc1c(CCC(=O)O)c(=O)n2c([nH]c3ccccc32)c1C#N,1%,-3%,1%[38.3 µM],632%,-26%,-7%
O=C(CN1Cc2ccccc2OC(c2ccsc2)C1)NCC1OCCc2ccccc21 (centres undefined),·,·,-1%,·,·,·
COc1ccc(C(=O)OCCN2C(=O)c3ccccc3C2=O)cc1,-1%,2%,11µM*,?,6%,-8%
COc1ccc2cc(CNCc3nonc3C)c(N3CCCC(CO)C3)nc2c1 (centres undefined),·,·,2%,·,·,·
Cc1ccccc1NC(=O)/C=C/c1ccc([N+](=O)[O-])s1,3.5µM*,?,4%,4%,·,-4%
CN1/C(=C\C=N\NC(=O)c2cccnc2)C(C)(C)c2ccccc21,?,6.3µM*,2%,-18%,-31%,-5%
COc1ccc(CCNC(=O)Cc2c(C)c3c(cc(C)c4c(C)coc43)oc2=O)cc1OC,-3%,·,-1%,-6%,·,·
O=S(=O)(NCCC1=CCCCC1)c1cccc2nsnc12,-2%,-23%,7%[38.3 µM],8.9µM*,5%[0.074 µM],-8%
SMILES,Epigenetic reg,HTT aggregate,PINK1 modulator,Apoferritin bind,HTT ATP protect,TSG101-PTAP inh
COc1ccc(OC)c(C(=O)N2CCOc3ccc(C(C)(O)CN(C)C)cc3C2)c1 (centres undefined),·,·,0%,·,·,·
CCOC(=O)C1CCN(C(=O)CSc2c3c(nc4ccccc24)CCC3)CC1,9%,3%,1%,-14%,5%,0%
O=C(Nc1ccc2nc(SCC(=O)N3CCOCC3)sc2c1)c1ccccc1Cl,-2%,·,1%,0%,·,·
Cc1noc(/C=C/c2ccc(-c3ccccc3Cl)o2)c1[N+](=O)[O-],7.1µM*,16%,?,-6%,1%,?
Cc1[nH]c2ccccc2c1/C=C/c1c[nH]c2ccccc12,·,·,1%,·,·,·
O=S1(=O)C=C(Sc2nc3ccccc3s2)c2ccccc21,1%,4.5µM*,-3%,-17%,2µM*,-4%
CC(C)c1cnc2c(c1SCc1cccc(F)c1)c(=O)n(C)c(=O)n2C,-2%,·,1%,?,·,·
COc1cc(=O)n2c(c1C(=O)NC(C)c1ccco1)CCN(C(=O)c1ccnc(Cl)c1)CC2 (centres undefined),·,·,1%,·,·,·
Cc1nc(CC(=O)N2CCC(n3c(C4CCC4)nc4cccnc43)CC2)cs1,·,·,0%,·,·,·
COc1cc(/C=C2\COC/C(=C\c3ccc(O)c(OC)c3)C2=O)ccc1O,1%,6%[9.22 µM],-1%,-19%,-18%[10 µM],-1%
CCN(CC)CCNc1ncnc2c1[nH]c1ccc(OC)cc12,-1%,-8%,·,?,-23%,·
COc1ccc(NC(=O)/C=C/c2ccccc2)c([N+](=O)[O-])c1,1%,2%,11%,-10%,-3%[10 µM],-7%
COc1cc(/C=N\Nc2ccc([N+](=O)[O-])cc2)ccc1OCC(=O)Nc1ccc(C)c(C)c1,6.3µM*,-7%,12%,-11%,-28%,?
CCC(=O)Nc1ccc2nc(SCCOc3ccc(C)cc3OC)sc2c1,0%,·,1%,-5%,·,·
COC(=O)c1ccccc1-c1c2ccc(=N)cc-2oc2cc(N)ccc12,·,·,40µM*,·,·,-106%
Cn1cc(/C=C/c2ccnc3ccccc23)c2ccccc21,·,·,0%,·,·,·
CCCNS(=O)(=O)c1ccc(OC)c(Cl)c1Cl,1%,-21%,9%[38.3 µM],-11%,21%,-12%
O=C(Nc1ccc(N2CCN(C(=O)c3ccccc3)CC2)cc1)c1ccc(Br)o1,0%,?,3%,-2%,1%[0.074 µM],-5%
CCCN(CCC)c1nn2c(=O)c(C(=O)NCc3cc(Br)ccc3OC)cnc2s1,0%,·,0%,-11%,·,·
